In PubChem BioAssay (EPA / NIEHS) one finds outcome and AC50 data, which are given here for 20 compounds.

Results filed as inconclusive are left out. The source made the active and inactive calls. The calls were made as follows, unless noted: active = hit-call score of the fitted dose curve at least 0.9, where 1 is the maximum; inconclusive = response in the unintended direction; inactive = score below 0.9.

In experiment [1] the target is Retinoic acid receptor RXR-alpha (Homo sapiens) (UniProt P19793). Description: ATG_RXRa_TRANS: Attagene TRANS-FACTORIAL HepG2 Assay for human Retinoid X Receptor alpha (RXRa) (AID 2283012). Summed up:
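Measures exogenous chimeric NR-GAL4 activity in transfected HepG2 liver cells after 24 h of dosing. Induced reporter mRNA was detected by RT-PCR with capillary electrophoresis, and gain of signal was analysed against DMSO.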

The target in experiment [2] is human Retinoid X Receptor beta (RXRb), RXRB (gene 6257) (UniProt P28702). As to the kind of experiment: ATG_RXRb_TRANS: Attagene TRANS-FACTORIAL HepG2 Assay for human Retinoid X Receptor beta (RXRb) (AID 2283013). Summed up:
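Chimeric receptor-Gal4 activity was assessed in transiently transfected human HepG2 cells after 24 h exposure. Transcripts from GAL4-UAS reporters were quantified by fluorescent RT-PCR and capillary electrophoresis, with DMSO as negative control and baseline.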

Read-out in experiment [3]: Interleukin-1 alpha (IL1a), IL1A (gene 3552)
Description: BSK_BE3C_IL1a: BioMAP Diversity Plus: BE3C Assay for Interleukin-1 alpha (IL1a) Biomarker Activity (AID 2283016; active = hit-call score of the fitted dose curve at least 0.9, where 1 is the maximum; inactive = score below 0.9). The note with it: primary human bronchial epithelial cells; actives raise or lower the signal. Summed up:
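Signal from IL-1a ELISA, taken 24 h after chemical dosing of human bronchial epithelial cells, is compared with DMSO as baseline using bidirectional curve fitting.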

Read-out in experiment [4]: Monocyte Chemoattractant Protein-1 (MCP1), CCL2 (gene 6347)
Description: BSK_3C_MCP1: BioMAP Diversity Plus: 3C Assay for Monocyte Chemoattractant Protein-1 (MCP1) Biomarker Activity (AID 2283017; active = hit-call score of the fitted dose curve at least 0.9, where 1 is the maximum; inactive = score below 0.9). The note with it: primary human endothelial cells (HUVEC); actives raise or lower the signal. The gist of the method:
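MCP-1 was measured by ELISA 24 h after dosing in primary HUVEC 3C cultures and fitted in both directions relative to DMSO; cytotoxicity was checked by SRB total-protein staining in parallel wells.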

Read-out in experiment [5]: Monocyte Chemoattractant Protein-1 (MCP1), CCL2 (gene 6347)
Description: BSK_4H_MCP1: BioMAP Diversity Plus: 4H Assay for Monocyte Chemoattractant Protein-1 (MCP1) Biomarker Activity (AID 2283018; active = hit-call score of the fitted dose curve at least 0.9, where 1 is the maximum; inactive = score below 0.9). The following applies: primary human endothelial cells (HUVEC); actives raise or lower the signal. Summed up: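 Endothelial cells from umbilical vein were treated with test chemical, then after 24 h MCP-1 levels were quantified by ELISA; endpoint values came from bidirectional fitting with DMSO as baseline of activity.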

Read-out in experiment [6]: Human Leukocyte Antigen - DR isotype (HLADR), HLA-DRA (gene 3122)
Description: BSK_3C_HLADR: BioMAP Diversity Plus: 3C Assay for Human Leukocyte Antigen - DR isotype (HLADR) Biomarker Activity (AID 2283019; active = hit-call score of the fitted dose curve at least 0.9, where 1 is the maximum; inactive = score below 0.9;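 as to outcome: ELISA of cell-surface HLA-DR on HUVEC 24 h after dosing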). The note with it: primary human endothelial cells (HUVEC); actives raise or lower the signal. Summed up:
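Bidirectional fitting against DMSO was applied to the HLA-DR ELISA signal from human umbilical vein endothelial cells, 24 h post-dose. Cytotoxicity came from parallel SRB total-protein staining; 3C proliferation was counted by SRB at 48 h.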

Read-out in experiment [7]: Interleukin-8 (IL8), CXCL8 (gene 3576)
Description: BSK_3C_IL8: BioMAP Diversity Plus: 3C Assay for Interleukin-8 (IL8) Biomarker Activity (AID 2283020; active = hit-call score of the fitted dose curve at least 0.9, where 1 is the maximum; inactive = score below 0.9). The note with it: primary human endothelial cells (HUVEC); actives raise or lower the signal. Summed up: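 Endothelial primary cells of human umbilical vein origin are dosed with chemical; after 24 h the IL-8 biomarker is measured by ELISA, and concentration–response is fitted in both directions versus DMSO.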

Read-out in experiment [8]: Monokine induced gamma interferon (MIG), CXCL9 (gene 4283)
As to the kind of experiment: BSK_3C_MIG: BioMAP Diversity Plus: 3C Assay for Monokine induced gamma interferon (MIG) Biomarker Activity (AID 2283021; active = hit-call score of the fitted dose curve at least 0.9, where 1 is the maximum; inactive = score below 0.9). The note with it: primary human endothelial cells (HUVEC); actives raise or lower the signal. The gist of the method: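 Endothelial primary cells (human umbilical vein) are dosed with test chemical in the 3C system. MIG levels are measured by ELISA at 24 h and fitted in both directions relative to DMSO.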

Experiment [9] can be described thus: BSK_3C_SRB: Viability Assessment in the BioMAP Diversity Plus: 3C Assay (AID 2283023; active = hit-call score of the fitted dose curve at least 0.9, where 1 is the maximum; inactive = score below 0.9;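 also: fitted both ways against DMSO so a hit may be signal rise or drop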). The note with it: primary human endothelial cells (HUVEC). Summed up:
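Cytotoxicity readout in parallel HUVEC 3C cultures: after 24 h compound exposure, cells fixed with 10% TCA, stained with 0.1% SRB and read at 560 nm. Gain or loss relative to DMSO fitted.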

Read-out in experiment [10]: Matrix Metallopeptidase 1 (MMP1), MMP1 (gene 4312)
As to the kind of experiment: BSK_BE3C_MMP1: BioMAP Diversity Plus: BE3C Assay for Matrix Metallopeptidase 1 (MMP1) Biomarker Activity (AID 2283024; active = hit-call score of the fitted dose curve at least 0.9, where 1 is the maximum; inactive = score below 0.9). The following applies: primary human bronchial epithelial cells; actives raise or lower the signal. The gist of the method: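 MMP1 signal, measured by ELISA after a 24 h chemical exposure of human primary bronchial epithelial cells, is analysed with bidirectional fitting using DMSO as negative control.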

Experiment [11] in a line: BSK_3C_Vis: BioMAP Diversity Plus: 3C Assay for Morphology Visualization (AID 2283025; active = hit-call score of the fitted dose curve at least 0.9, where 1 is the maximum; inactive = score below 0.9;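 also: fitted both ways so gain or loss versus DMSO counts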). The following applies: primary human endothelial cells (HUVEC). Summed up:
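Morphology read by light microscopy serves as a background control for the multiplexed 3C assay in human umbilical vein endothelial cells, taken 24 h after dosing, with DMSO as the negative control and bidirectional curve fitting.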

Read-out in experiment [12]: Pselectin, SELP (gene 6403)
As to the kind of experiment: BSK_4H_Pselectin: BioMAP Diversity Plus: 4H Assay for Pselectin Biomarker Activity (AID 2283026; active = hit-call score of the fitted dose curve at least 0.9, where 1 is the maximum; inactive = score below 0.9). The note with it: primary human endothelial cells (HUVEC); actives raise or lower the signal. The gist of the method:
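Endothelial primary cells (human umbilical vein) are dosed, incubated 24 h, and assayed for surface P-selectin by ELISA; responses in either direction are fitted relative to the DMSO negative control.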

Experiment [13] is described as follows: BSK_4H_SRB: Viability Assessment in the BioMAP Diversity Plus: 4H Assay (AID 2283027; active = hit-call score of the fitted dose curve at least 0.9, where 1 is the maximum; inactive = score below 0.9;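 also: cells exposed to compound for 24 h before staining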). The note with it: primary human endothelial cells (HUVEC). Summed up: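 HUVEC, 24 h post-dose; 10% TCA fix, 0.1% SRB stain, A560 nm. Total protein = overt cytotoxicity, parallel to biomarker read. Bidirectional fit vs DMSO baseline.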
Experiment [14] is described as follows: BSK_BE3C_SRB: Viability Assessment in the BioMAP Diversity Plus: BE3C Assay (AID 2283028; active = hit-call score of the fitted dose curve at least 0.9, where 1 is the maximum; inactive = score below 0.9). The note with it: primary human bronchial epithelial cells. Summed up:
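Cytotoxicity read-out: SRB (0.1%) staining of TCA-fixed (10%) human lung bronchial epithelial cells, absorbance 560 nm, 24 h post-dosing. Curves fitted both directions relative to DMSO.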

Read-out in experiment [15]: Thrombomodulin, THBD (gene 7056)
Description: BSK_3C_Thrombomodulin: BioMAP Diversity Plus: 3C Assay for Thrombomodulin Biomarker Activity (AID 2283029; active = hit-call score of the fitted dose curve at least 0.9, where 1 is the maximum; inactive = score below 0.9). The following applies: primary human endothelial cells (HUVEC); actives raise or lower the signal. Summed up: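 Endothelial cells from umbilical vein are dosed with test chemical and incubated 24 h. Thrombomodulin is then quantified by ELISA, with DMSO serving as negative control and activity baseline.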

In experiment [16] the target is human Vitamin D Receptor (VDR), VDR (gene 7421) (UniProt P11473). Description: ATG_VDR_TRANS: Attagene TRANS-FACTORIAL HepG2 Assay for human Vitamin D Receptor (VDR) (AID 2283022). Summed up:
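Transactivation by an exogenous VDR-Gal4 chimera in transiently transfected HepG2 cells was measured as reporter transcript level 24 hours after chemical treatment. RT-PCR products were analysed by capillary electrophoresis and fitted in the positive direction relative to DMSO.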

Experiment [17] addresses human Thyroid Receptor alpha (THRa1), THRA (gene 7067) (UniProt P10827). As to the kind of experiment: ATG_THRa1_TRANS: Attagene TRANS-FACTORIAL HepG2 Assay for human Thyroid Receptor alpha (THRa1) (AID 2283014). The gist of the method: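 Transcripts from GAL4-UAS-driven reporters, measured after 24 h compound exposure by RT-PCR plus capillary electrophoresis of 6-FAM-labeled fragments, were fitted for gain of signal relative to DMSO. Cells: transiently transfected HepG2 expressing NR-Gal4 chimeras.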

Read-out in experiment [18]: E-selectin (Homo sapiens) (UniProt P16581)
As to the kind of experiment: BSK_3C_Eselectin: BioMAP Diversity Plus: 3C Assay for Eselectin Biomarker Activity (AID 2283015; active = hit-call score of the fitted dose curve at least 0.9, where 1 is the maximum; inactive = score below 0.9;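 also: cell surface E-selectin protein quantified by ELISA 24 h after dosing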). The note with it: primary human endothelial cells (HUVEC); actives raise or lower the signal. Summed up: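 E-selectin ELISA readout, fitted bidirectionally relative to DMSO, taken 24 h post-dosing in HUVEC cultures of the 3C system. Overt cytotoxicity tracked with sulforhodamine B staining of parallel wells.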

Sequence of human Thyroid Receptor alpha (THRa1), THRA (gene 7067) (P10827 whole entry, looked up, the tested form may be a part): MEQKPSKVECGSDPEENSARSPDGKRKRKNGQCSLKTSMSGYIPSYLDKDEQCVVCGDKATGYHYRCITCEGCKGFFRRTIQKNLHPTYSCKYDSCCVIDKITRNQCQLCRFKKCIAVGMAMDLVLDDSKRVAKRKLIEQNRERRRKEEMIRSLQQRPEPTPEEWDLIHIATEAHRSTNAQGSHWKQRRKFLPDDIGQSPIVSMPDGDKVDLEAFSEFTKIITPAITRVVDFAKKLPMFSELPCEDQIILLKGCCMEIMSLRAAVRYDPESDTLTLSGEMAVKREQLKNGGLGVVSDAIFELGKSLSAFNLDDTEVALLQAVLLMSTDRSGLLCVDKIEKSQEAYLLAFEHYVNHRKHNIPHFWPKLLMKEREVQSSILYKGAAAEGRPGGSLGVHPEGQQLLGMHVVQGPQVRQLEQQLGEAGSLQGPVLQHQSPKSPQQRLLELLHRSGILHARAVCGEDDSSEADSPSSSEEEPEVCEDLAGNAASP
Sequence of human Retinoid X Receptor beta (RXRb), RXRB (gene 6257) (P28702 whole entry, looked up, the tested form may be a part): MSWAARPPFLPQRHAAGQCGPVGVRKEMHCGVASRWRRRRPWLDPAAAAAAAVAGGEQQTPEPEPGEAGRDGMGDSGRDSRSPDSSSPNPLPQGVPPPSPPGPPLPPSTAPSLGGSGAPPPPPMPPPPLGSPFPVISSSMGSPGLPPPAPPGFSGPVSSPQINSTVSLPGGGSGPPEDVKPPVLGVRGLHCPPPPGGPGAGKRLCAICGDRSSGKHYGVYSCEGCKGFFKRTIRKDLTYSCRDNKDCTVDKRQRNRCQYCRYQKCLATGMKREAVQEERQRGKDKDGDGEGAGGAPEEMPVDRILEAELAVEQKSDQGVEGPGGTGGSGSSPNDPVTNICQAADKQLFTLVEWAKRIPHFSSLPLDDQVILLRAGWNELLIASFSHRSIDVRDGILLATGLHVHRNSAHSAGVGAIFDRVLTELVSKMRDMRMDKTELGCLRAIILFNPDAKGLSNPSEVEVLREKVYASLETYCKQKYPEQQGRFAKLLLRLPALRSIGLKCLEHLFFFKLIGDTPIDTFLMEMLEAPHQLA
Sequence of human Vitamin D Receptor (VDR), VDR (gene 7421) (P11473 whole entry, looked up, the tested form may be a part): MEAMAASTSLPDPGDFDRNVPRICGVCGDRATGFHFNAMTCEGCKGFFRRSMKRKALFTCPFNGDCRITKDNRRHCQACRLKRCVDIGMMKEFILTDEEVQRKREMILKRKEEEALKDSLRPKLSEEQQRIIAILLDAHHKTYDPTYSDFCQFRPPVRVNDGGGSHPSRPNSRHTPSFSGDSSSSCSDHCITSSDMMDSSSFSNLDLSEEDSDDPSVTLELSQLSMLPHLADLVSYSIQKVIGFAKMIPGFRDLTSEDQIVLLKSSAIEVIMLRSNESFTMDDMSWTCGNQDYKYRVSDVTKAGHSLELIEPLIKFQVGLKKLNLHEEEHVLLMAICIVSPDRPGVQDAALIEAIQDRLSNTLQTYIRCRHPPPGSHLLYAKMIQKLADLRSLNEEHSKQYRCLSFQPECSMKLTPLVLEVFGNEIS
Sequence of Retinoic acid receptor RXR-alpha (Homo sapiens) (P19793 whole entry, looked up, the tested form may be a part): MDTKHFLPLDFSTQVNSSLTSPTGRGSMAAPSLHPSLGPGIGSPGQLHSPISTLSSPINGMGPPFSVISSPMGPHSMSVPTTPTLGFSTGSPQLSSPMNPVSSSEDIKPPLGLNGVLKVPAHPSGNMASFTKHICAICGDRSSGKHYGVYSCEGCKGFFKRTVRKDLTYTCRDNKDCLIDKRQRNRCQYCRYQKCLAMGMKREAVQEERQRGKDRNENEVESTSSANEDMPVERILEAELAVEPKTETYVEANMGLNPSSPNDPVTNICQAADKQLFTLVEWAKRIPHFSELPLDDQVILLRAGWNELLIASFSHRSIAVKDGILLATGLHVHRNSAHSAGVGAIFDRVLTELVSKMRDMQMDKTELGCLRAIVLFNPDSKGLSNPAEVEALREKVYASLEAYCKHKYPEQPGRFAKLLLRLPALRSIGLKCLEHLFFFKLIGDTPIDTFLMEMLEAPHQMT
Sequence of E-selectin (Homo sapiens) (P16581 whole entry, looked up): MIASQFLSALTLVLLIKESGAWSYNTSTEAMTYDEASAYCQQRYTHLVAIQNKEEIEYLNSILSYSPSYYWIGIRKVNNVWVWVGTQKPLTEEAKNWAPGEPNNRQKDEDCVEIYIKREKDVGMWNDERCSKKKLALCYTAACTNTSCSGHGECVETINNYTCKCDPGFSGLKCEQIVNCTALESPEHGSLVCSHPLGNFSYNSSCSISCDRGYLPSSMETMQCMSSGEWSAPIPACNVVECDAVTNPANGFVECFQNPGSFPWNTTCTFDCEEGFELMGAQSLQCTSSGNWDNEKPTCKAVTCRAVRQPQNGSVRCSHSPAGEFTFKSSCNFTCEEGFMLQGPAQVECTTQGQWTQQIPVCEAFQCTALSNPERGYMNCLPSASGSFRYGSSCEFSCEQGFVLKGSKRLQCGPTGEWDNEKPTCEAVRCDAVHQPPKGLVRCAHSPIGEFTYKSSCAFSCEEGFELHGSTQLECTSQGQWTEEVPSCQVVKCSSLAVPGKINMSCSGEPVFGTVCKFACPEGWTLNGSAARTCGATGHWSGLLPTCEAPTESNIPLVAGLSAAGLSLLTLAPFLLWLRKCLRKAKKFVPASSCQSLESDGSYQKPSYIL

The term AC50 denotes the concentration giving half of the maximal activity seen. For `COc1ccc(C(=O)c2ccccc2)c(O)c1`, the outcome in experiment [1], in experiment [3], in experiment [5], in experiment [7], in experiment [8] and in experiment [10] was inactive. For the same compound, the outcome in [11], in [12], in experiment [13], in [14] and in [15] was inactive. Besides, the AC50 is 28.7 µM (active) in experiment [2], 0.185 µM (active) in experiment [4], 27.8 µM (active) in experiment [6] and 4.55 µM (active) in experiment [9].

In the case of `CCCCC1C(=O)N(c2ccccc2)N(c2ccccc2)C1=O`, the result in experiment [1], in experiment [3], in experiment [4], in experiment [5], in experiment [6] and in experiment [7] was inactive. Further, the outcome in experiment [8], in experiment [16], in experiment [9], in experiment [10], in experiment [12] and in experiment [13] was inactive. For the same compound, the outcome in [14] and in [15] was inactive. In experiment [11], the AC50 is 37.5 µM (active).

On to `CCC(C)N` (stereo not drawn), for which the compound was classed as inactive in experiment [2].

As to `CC(C)c1ccc2ncccc2c1`, the compound was classed as inactive in [2] and in experiment [17].

On to `O=C(O[C@@H]1Cc2c(O)cc(O)cc2O[C@@H]1c1cc(O)c(O)c(O)c1)c1cc(O)c(O)c(O)c1`, for which the outcome in experiment [2], in experiment [17] and in experiment [16] was inactive.

On to `OCCCc1ccccc1`, for which the call in experiment [1], in experiment [2] and in experiment [16] was inactive.

As for `CCCCCCCCCCCCCCCCCCOS(=O)(=O)O`, the AC50 in [2] was 34.3 µM (active); in experiment [16], 119 µM (active). In experiment [17], the call was inactive.

With `O=C(OCc1ccccc1)c1ccc(O)cc1`, in experiment [2], the compound was called inactive.

Take `CCCCc1ccc(Cl)cc1`: the compound was classed as inactive in experiment [1], in [2] and in [16].

Consider `CC(C)=CCCC(C)=CC#N`, for which the compound was called inactive in experiment [2].

Regarding `CCOC(=O)OC(=O)OCC`, the compound was called inactive in experiment [1] and in experiment [17].

As to `C=C(C)C(=O)OCC(O)COc1ccc(C(C)(C)c2ccc(OCC(O)COC(=O)C(=C)C)cc2)cc1` (stereo not drawn), the compound was classed as inactive in experiment [1] and in experiment [16]. Further, the concentration at half-maximal activity (AC50) in [17] was 23.8 µM (active).

Regarding `Cc1c(Cl)cccc1Cl`, the call in experiment [1] and in [17] was inactive.

Turning to `O=C1CCCCCCCCCCC1`, the result in [1], in [18], in [3], in experiment [4], in experiment [5] and in experiment [6] was inactive. Moreover, the result in [7], in [8], in [9], in experiment [10], in experiment [11] and in experiment [12] was inactive. The result in [13], in [14] and in [15] was inactive. In experiment [2], the AC50 is 44.4 µM (active).

With `CCCCC1CCC(=O)O1` (stereo not drawn), in experiment [2], the call was inactive.

Consider `CC(C)c1cc(C(C)C)cc(C(C)C)c1`, for which the AC50 is 6.06 µM (active) in experiment [1] and 0.399 µM (active) in experiment [2]. In addition, in experiment [16], the result was inactive.

In the case of `CCCC/C=C/C=C\C=O`, the compound was called inactive in experiment [1] and in [17].

For the compound `CCCCCCCOC(=O)c1ccc(O)cc1`, the AC50 in experiment [2] was 11.1 µM (active).

With `Cc1c[nH]c(=O)[nH]c1=O`, the outcome in [2], in [17] and in experiment [16] was inactive.

In the case of `C=CC(C)(CCC=C(C)C)OC(=O)C=Cc1ccccc1` (stereo not drawn), the compound was classed as inactive in [2], in experiment [17] and in [16].
